Screening results from PubChem.
An excerpt weighted towards active compounds, which were near 2.3% of everything screened.
MCL1-BIM inh – disrupts human MCL1 binding to BIM-BH3 peptide; GST-MCL1 / FITC-Bim-BH3 fluorescence polarization; inhibition, % at 10.9 µM; actives 0.68% (n = 320,000); AID 2057;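 active means inhibition above the mean inhibition of all tested compounds plus 3 SD, set per campaign, cut at about 40% in these data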;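 further: 0% = DMSO wells and 100% = unlabeled Bim-BH3 peptide control; higher means more loss of mP so more displacement of Bim peptide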
GLD-1 RNA inh – GLD-1-TGE RNA interaction inhibition (C. elegans); AID 2280; inhibition, % at 5.96 µM; purified GLD-1 + fluorescein TGE RNA, fluorescence polarization; actives 0.44% (n = 320,000);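 active means percent inhibition above a per-plate cutoff, the plate mean of test compounds plus 3 SD, cut at about 30% in these data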;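 further: 0% = DMSO wells with GLD-1 and probe and 100% = wells lacking GLD-1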
Target sequence (Q17339 whole entry, looked up): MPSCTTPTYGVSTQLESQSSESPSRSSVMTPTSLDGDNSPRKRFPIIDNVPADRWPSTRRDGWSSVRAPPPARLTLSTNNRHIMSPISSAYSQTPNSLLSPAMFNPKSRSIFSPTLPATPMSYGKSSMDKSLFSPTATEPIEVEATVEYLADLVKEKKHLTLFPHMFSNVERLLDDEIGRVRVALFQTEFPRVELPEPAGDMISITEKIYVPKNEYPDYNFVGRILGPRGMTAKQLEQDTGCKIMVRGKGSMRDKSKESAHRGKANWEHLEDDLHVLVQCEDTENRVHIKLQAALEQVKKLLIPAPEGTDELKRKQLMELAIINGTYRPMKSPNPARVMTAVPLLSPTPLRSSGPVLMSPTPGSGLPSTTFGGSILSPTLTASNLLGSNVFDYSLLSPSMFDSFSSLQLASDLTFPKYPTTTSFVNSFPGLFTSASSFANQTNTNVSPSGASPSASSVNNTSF
Mcl-1 Bim block – inhibitors of Bim-Mcl-1 interaction, human | AID 1009 | Bead-based flow cytometry, Bim peptide-Mcl-1 binding | actives 0.1% (n = 190,000) | Q07820 | inhibition, % at 10 µM; in the data active means inhibition above about 40%;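 further: 0% = no compound tracer wells and 100% = peptide blocker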
Mcl1 Noxa PPI – disrupts binding of human Mcl-1 to Noxa peptide. TR-FRET Mcl-1/Noxa peptide binding, 2 h. inhibition, % at 21.7 µM. actives 1.5% (n = 220,000);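 active means compounds that cut the protein-peptide binding signal by more than 50% relative to plate controls in a single-dose test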;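 further: His-tagged Mcl-1 with rhodamine Noxa BH3 peptide and terbium anti-His antibody; 0% = Mcl-1 plus Noxa peptide wells and 100% = peptide-only wells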
Mcl1-Bid inh – disrupts binding of human Mcl-1 to Bid peptide; Q07820; TR-FRET Mcl-1/Bid-Dy647 peptide binding, 1536-well; inhibition, % at 21.7 µM; actives 0.97% (n = 220,000);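 active means compounds that cut the binding signal by more than half at the single screening dose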;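 further: His-tagged Mcl-1 with europium anti-His antibody binding Bid BH3 peptide; 0% = Mcl-1 plus peptide wells and 100% = peptide-only wells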
BCLXL inh – Bcl-xL (human) inhibition; actives 0.7% (n = 320,000); AID 2129; GST-Bcl-xL / FITC-Bim BH3 peptide fluorescence polarization; inhibition, % at 10.9 µM;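 active means inhibition above the mean of all tested compounds plus 3 SD, cutoff set per campaign, cut at about 30% in these data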;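 further: 0% = DMSO wells and 100% = unlabeled Bim-BH3 peptide competitor; inhibitors lower millipolarization by displacing the labeled peptide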
Target sequence (Q07817 whole entry, looked up): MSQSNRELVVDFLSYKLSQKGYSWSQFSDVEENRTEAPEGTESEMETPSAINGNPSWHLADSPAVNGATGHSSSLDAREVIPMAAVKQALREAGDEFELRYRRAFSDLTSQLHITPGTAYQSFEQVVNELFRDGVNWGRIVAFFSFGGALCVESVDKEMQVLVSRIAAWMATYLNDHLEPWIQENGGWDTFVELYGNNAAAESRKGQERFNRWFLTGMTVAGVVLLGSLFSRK
Starred values were filed as active, the others as inactive; . = no result shown.

SMILES	MCL1-BIM inh	GLD-1 RNA inh	Mcl-1 Bim block	Mcl1 Noxa PPI	Mcl1-Bid inh	BCLXL inh
CCc1nnc(SCC(=O)NCCC2=CCCCC2)nc1CC	3.6	-0.5	.	.	.	3.5
CC1CC(C)CN(C(=O)CCCNC(=O)c2ccc(Cl)cc2)C1 (configuration not stated)	4.7	0.0	.	.	.	3.0
Cc1cc2nc3ccc(=[N+](C)C)cc-3sc2cc1N	.	.	.	51.4*	-75.6	.
CCOC(=O)C1=C(C)NC(=S)NC1c1ccsc1 (configuration not stated)	15.1	7.3	0.0	-1.1	-30.1	2.2
CC(C)(C)c1cc[n+](-c2[nH]c(=O)sc2/C=N/N=C(\[O-])c2cccnc2)cc1	-1.3	2.4	.	.	.	1.5
COc1ccc(CCNC(=O)c2cc3c(=O)n4ccccc4nc3n(Cc3ccco3)c2=N)cc1OC	11.6	-0.4	.	.	.	14.9
COc1ccc2c(c1)oc(=O)c1ccccc12	-0.1	11.6	4.0	26.9	-11.1	8.9
O=C(CN1C(=O)NC2(CCc3ccccc3C2)C1=O)Nc1ccc(F)cc1 (configuration not stated)	3.1	3.2	-8.0	-11.7	87.8*	4.2
COc1ccc(-c2nc3oc4cc(OC)ccc4c(=O)c3c(=O)n2Cc2ccco2)cc1	6.0	10.2	-5.0	51.5*	27.6	10.1
CC(C)NS(=O)(=O)c1ccc(OCC(=O)Nc2ccc(F)cc2)cc1	4.2	1.0	58.0*	12.6	-11.1	4.0
O=c1cc(/N=C/c2coc3c(ccc4ccccc43)c2=O)[nH]c(=S)[nH]1	22.5	1.8	-14.0	73.9*	-84.6	14.3
O=C(c1cnccn1)N1CCN(c2ccccc2F)CC1	1.6	-0.3	57.0*	-8.6	-28.2	0.9
O=c1[nH]c(C2CCCN(S(=O)(=O)c3ccc(F)cc3)C2)nc2c1nnn2Cc1ccc(F)cc1 (configuration not stated)	-1.7	-2.7	.	.	.	-2.9
CC(OC(=O)CNC(=O)C1CCCCC1)C(=O)NCc1ccccc1 (configuration not stated)	.	0.9	.	.	.	.
CCN(CC)S(=O)(=O)c1cccc(NC(=O)c2ccc(SC)cc2OC)c1	4.4	5.3	-3.0	11.4	-0.7	6.6
O=C1OCCN1C(=O)[C@H]1[C@H](c2ccc(F)cc2)C(c2ccc(F)cc2)=NN1c1ccc(Br)cc1	-1.7	5.2	-2.0	-97.7	-6.1	5.3
CCN(CC)c1ccc(/C=C(\C#N)C(=O)c2ccc(Br)cc2)cc1	44.9*	63.2*	.	-15.5	-11.2	52.4*
CC[C@@H]1C/C=C\Cc2ccccc2[C@@H](C(=O)C[C@H](O)CC(C)=O)OC1=O	.	1.3	.	.	.	.
COC(=O)CSc1nc(N2CCOCC2)c2c(c1C#N)CCCC2	-1.5	-3.9	.	18.2	-18.7	-0.3
C/C=C/c1ccc(OCCCNC(C)CC)c(OC)c1 (configuration not stated)	-6.0	3.5	-4.0	8.0	59.1*	2.9
COC(=O)c1cc(OC)c(OC)cc1NCC(=O)Nc1ccc(C)cc1	23.3	4.8	-4.0	16.1	80.5*	2.7
CCOc1cc(/C=C2\C(=O)NN(c3ccccc3)C2=O)cc([N+](=O)[O-])c1O	28.5	3.9	0.0	50.5*	-11.8	20.1
COc1ccccc1Nc1nnc(SCC(=O)c2c(N)n(C3CC3)c(=O)[nH]c2=O)s1	.	-4.0	.	.	.	.
Cc1ccc(C)c(N(CC(=O)N2CCCC2)S(C)(=O)=O)c1	-5.0	-1.5	.	.	.	-5.6
Cc1ccc2c(c1)c(C)c(C)n2CC(O)Cn1nc(C)c(Br)c1C (configuration not stated)	-0.6	2.4	58.0*	14.3	-17.1	4.9
SMILES	MCL1-BIM inh	GLD-1 RNA inh	Mcl-1 Bim block	Mcl1 Noxa PPI	Mcl1-Bid inh	BCLXL inh
CC(Sc1nnc(-c2ccccc2F)n1C1CC1)C(=O)NC(N)=O (configuration not stated)	1.0	2.3	.	.	.	0.5
O=C(COC(=O)CC(c1ccccc1)c1ccccc1)Nc1cccc(F)c1	-6.3	4.7	-7.0	4.9	7.7	-0.3
CCCNC(=O)C(Cc1ccccc1C)NC(=O)c1ccc(C(F)(F)F)cc1 (configuration not stated)	-0.4	0.7	.	.	.	2.2
CCOC(=O)CC(=O)CSC1=C(C#N)C(c2ccccc2OC)CC(=O)N1 (configuration not stated)	-8.7	1.5	-2.0	10.8	0.1	30.9*
CN1CCC(N(C)CC(=O)Nc2ccc3c(c2)OC(F)(F)O3)CC1	6.8	4.2	.	28.8	59.8*	9.2
S=C(NC1CCCCC1)N1CCn2cccc2C1c1cccnc1 (configuration not stated)	-3.4	-4.7	-1.0	63.5*	-28.2	-3.2
C[C@@]12C(=O)N(Cc3ccc(Cl)cc3)CC(=O)N1[C@H]1c3ccccc3OC[C@@H]1[C@@H]2c1ccccc1	6.9	-2.1	.	.	.	4.4
CCOc1ccc(C(=O)Nc2ccc(NC(=O)c3ccco3)c(Cl)c2)cc1Cl	4.9	2.8	-17.0	-32.2	-31.6	0.1
CC(=O)NC(CC(=O)OC(C)C(=O)Nc1ccc(Cl)cn1)c1ccccc1 (configuration not stated)	-2.9	0.8	.	.	.	2.2
CCC(C)(C)c1ccc(OCC(=O)Nc2ccncc2)cc1	0.6	-9.8	.	.	.	69.1*
Cc1cccc2c3nc4ccccc4nc3n(CCCN3C(=O)c4ccccc4C3=O)c12	.	.	3.0	14.0	72.5*	.
CCc1nc2nc(C)c(NS(=O)(=O)c3ccc(Cl)s3)c(=O)n2[nH]1	0.8	5.1	.	.	.	-2.3
COc1cc(NS(=O)(=O)c2ccc(NC(=S)NC(=O)c3ccco3)cc2)nc(OC)n1	12.8	2.7	.	14.4	-91.2	11.7
COc1ccc(Cc2c(O)nc(SC)n(C(C)=O)c2=O)cc1	4.4	3.5	67.0*	8.0	-75.6	7.2
CCOC(=O)CN(C(=O)CNC(=O)c1ccco1)C(C(=O)NC1CCCC1)c1ccccc1OCC (configuration not stated)	4.5	13.8	-1.0	7.5	-13.4	2.3
Cc1ccc(NC(=O)CN2C(=O)N/C(=C/c3cc(C)n(-c4ccc(C(=O)O)cc4)c3C)C2=O)cc1	.	.	1.0	76.0*	-122.7	.
CCOC(=O)CN1C(=O)S/C(=C/c2ccc(OC)c([N+](=O)[O-])c2)C1=O	3.4	7.5	18.0	13.0	-5.2	3.4
COc1ccc(C=C(c2nc3ccccc3s2)c2nc3ccccc3s2)cc1O	-4.8	31.6*	0.0	-7.5	-64.7	10.7
O=C(Nc1ccc2c(c1)OCCO2)NC1(C(F)(F)F)Oc2ccccc2O1	7.0	6.8	-1.0	24.7	68.6*	6.5
Cc1cccc(N2CCN(C(=O)Cc3ccc(Br)cc3)CC2)c1C	-0.5	4.5	-5.0	41.8	60.6*	4.6
CC(=O)[C@@H]1[C@@H]2C(=O)N(Cc3ccccc3)C(=O)[C@@H]2C2c3ccccc3C=CN21 (some centres not stated)	49.6*	38.5*	-3.0	10.3	-16.2	46.4*
CC(=O)Oc1ccccc1C(=O)O	4.3	-2.0	.	.	.	3.4
